From PubChem BioAssay AID1159580 (chemical genetic matrix, 2015)
Values joined by “and” are separate entries in the source; they are usually repeats but may differ in a detail not shown here. Equal values may be shown once. Among all 5,500 compounds or so, about 2,000 (36%) were called active. Another 18% or so got no clear call; they are omitted. No stated cut-off is given here; in the data, active means normalized growth mostly below about 0.91 (no sharp cut-off); inconclusive means no clear call, values can overlap the other calls; inactive means mostly above about 0.92. This is one part of the list.

Assay: chemical genetic growth profiling, strain panel (AID 1159580);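 further: tested at 20 µM; growth read once vehicle control cultures reached saturation at 30 °C; 1 = growth at the plate median or of vehicle wells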
Settings: S. cerevisiae deletion strains, growth OD
[1] = locus YHR030C, strain SLT2, stronger effect = lower value
[2] = locus YHR079C, strain IRE1, stronger effect = lower value
[3] = locus YJL095W, strain BCK1, stronger effect = lower value
[4] = locus YJR066W, strain TOR1, stronger effect = lower value
[5] = locus YLR113W, strain HOG1, stronger effect = lower value
[6] = locus YNL183C, strain NPR1, stronger effect = lower value
[7] = locus YOR231W, strain MKK1, stronger effect = lower value
[8] = locus YPL256C, strain CLN2, stronger effect = lower value

Measured: normalized growth

C#CCN(C)C(C)Cc1ccccc1 (centres undefined)
inactive: [1] 1.01 | [2] 1.03 | [3] 1.02 | [4] 0.95 | [5] 0.994 | [6] 0.959 | [7] 1.02 | [8] 0.989

O=C(O)P(=O)(O)O
0.738 (active) and 1.03 (inactive): [3]
0.898 (active) and 1.05 (inactive): [1]
inactive: locus YAL013W, strain DEP1, stronger effect = lower value 0.961 | locus YAL021C, strain ccr4, stronger effect = lower value 1.01 | locus YAL026C, strain drs2, stronger effect = lower value 0.979 | locus YAL030W, strain snc1, stronger effect = lower value 0.985 | locus YBL061C, strain skt5, stronger effect = lower value 0.984 | locus YBR009C, strain hhf1, stronger effect = lower value 1.01 | locus YBR021W, strain FUR4, stronger effect = lower value 0.994 | locus YBR023C, strain chs3, stronger effect = lower value 0.969 | locus YBR171W, strain sec66, stronger effect = lower value 0.994 | locus YBR229C, strain ROT2, stronger effect = lower value 0.996 | locus YBR231C, strain swc5, stronger effect = lower value 0.958 | locus YBR279W, strain paf1, stronger effect = lower value 0.981 | locus YCL011C, strain gbp2, stronger effect = lower value 0.982 | locus YCL016C, strain dcc1, stronger effect = lower value 0.998 | locus YCL029C, strain bik1, stronger effect = lower value 0.969 | locus YCL069W, strain vba3, stronger effect = lower value 1 | locus YCR088W, strain abp1, stronger effect = lower value 0.984 | locus YDL005C, strain med2, stronger effect = lower value 0.968 | locus YDL035C, strain GPR1, stronger effect = lower value 1 | locus YDL040C, strain nat1, stronger effect = lower value 0.984 | locus YDL074C, strain BRE1, stronger effect = lower value 0.892 | locus YDL101C, strain DUN1, stronger effect = lower value 0.964 | locus YDL134C, strain PPH21, stronger effect = lower value 1.01 | locus YDL185W, strain tfp1, stronger effect = lower value 0.932 | locus YDL192W, strain arf1, stronger effect = lower value 0.961 | locus YDR001C, strain nth1, stronger effect = lower value 0.976 | locus YDR069C, strain doa4, stronger effect = lower value 0.983 | locus YDR101C, strain arx1, stronger effect = lower value 0.983 | locus YDR137W, strain rgp1, stronger effect = lower value 0.984 | locus YDR150W, strain NUM1, stronger effect = lower value 0.986 | locus YDR159W, strain sac3, stronger effect = lower value 0.963 | locus YDR162C, strain NBP2, stronger effect = lower value 0.902 | locus YDR195W, strain ref2 0.955 | locus YDR297W, strain sur2, stronger effect = lower value 0.992 | locus YDR318W, strain mcm21, stronger effect = lower value 0.976 | locus YDR334W, strain swr1, stronger effect = lower value 0.988 | locus YDR335W, strain msn5, stronger effect = lower value 0.991 | locus YDR388W, stronger effect = lower value 0.967 | locus YDR392W, strain spt3, stronger effect = lower value 0.977 | locus YDR502C, strain sam2, stronger effect = lower value 0.957 | locus YEL003W, strain gim4, stronger effect = lower value 0.984 | locus YEL037C, strain rad23, stronger effect = lower value 0.99 | locus YEL061C, strain CIN8 (second series), stronger effect = lower value 0.975 | locus YEL061C, strain CIN8, stronger effect = lower value 0.984 | locus YER015W, strain faa2, stronger effect = lower value 0.984 | locus YER016W, strain bim1, stronger effect = lower value 0.983 | locus YER110C, stronger effect = lower value 0.936 | locus YER111C, strain swi4, stronger effect = lower value 0.98 | locus YER155C, strain BEM2 (second series), stronger effect = lower value 0.935 | locus YER155C, strain BEM2, stronger effect = lower value 0.983 | locus YER167W, strain BCK2, stronger effect = lower value 0.98 | locus YFR010W, strain ubp6, stronger effect = lower value 0.965 | locus YGL078C, strain dbp3, stronger effect = lower value 0.986 | locus YGL086W, strain mad1, stronger effect = lower value 0.965 | locus YGL167C, strain pmr1, stronger effect = lower value 0.984 | locus YGL173C, strain kem1, stronger effect = lower value 0.992 | locus YGL227W, strain vid30, stronger effect = lower value 0.982 | locus YGL240W, strain doc1, stronger effect = lower value 0.964 | locus YGL248W, strain PDE1, stronger effect = lower value 0.94 | locus YGL253W, strain hxk2, stronger effect = lower value 0.985 | locus YGR078C, strain PAC10, stronger effect = lower value 0.93 | locus YGR135W, strain pre9, stronger effect = lower value 0.945 | locus YGR229C, strain SMI1, stronger effect = lower value 0.886 | locus YGR252W, strain gcn5, stronger effect = lower value 0.911 | locus YHR013C, strain ard1, stronger effect = lower value 0.985 | locus YHR027C, strain rpn1, stronger effect = lower value 0.999 | locus YHR079C, strain IRE1 (second series), stronger effect = lower value 0.963 | [2] 1.05 | locus YHR094C, strain hxt1, stronger effect = lower value 0.982 | locus YHR129C, strain ARP1, stronger effect = lower value 0.973 | locus YHR142W, strain chs7, stronger effect = lower value 0.978 | locus YHR200W, strain rpn10, stronger effect = lower value 0.96 | locus YIL066C, strain RNR3, stronger effect = lower value 0.999 | locus YIL073C, strain SPO22, stronger effect = lower value 0.868 | locus YIL125W, strain kgd1, stronger effect = lower value 0.979 | locus YIR030C, strain dcg1, stronger effect = lower value 0.959 | locus YJL092W, strain hpr5, stronger effect = lower value 0.982 | locus YJL095W, strain BCK1 (second series), stronger effect = lower value 0.993 | locus YJL115W, strain asf1, stronger effect = lower value 0.986 | locus YJL129C, strain trk1, stronger effect = lower value 0.984 | locus YJL134W, strain LCB3, stronger effect = lower value 0.985 | locus YJL154C, strain vps35, stronger effect = lower value 0.977 | locus YJL164C, strain tpk1, stronger effect = lower value 1 | locus YJL166W, strain qcr8, stronger effect = lower value 0.978 | locus YJL168C, strain set2, stronger effect = lower value 0.97 | locus YJL187C, strain SWE1 (second series), stronger effect = lower value 0.942 | locus YJL187C, strain SWE1, stronger effect = lower value 0.965 | locus YJR043C, strain POL32, stronger effect = lower value 0.972 | [4] 0.982 | locus YJR075W, strain HOC1, stronger effect = lower value 0.926 | locus YKL009W, strain mrt4, stronger effect = lower value 0.931 | locus YKL068W, stronger effect = lower value 0.969 | locus YKL085W, strain MDH1 (second series), stronger effect = lower value 0.96 | locus YKL085W, strain MDH1, stronger effect = lower value 0.96 | locus YKL160W, strain elf1, stronger effect = lower value 0.995 | locus YKL190W, strain CNB1, stronger effect = lower value 0.981 | locus YKR026C, strain gcn3, stronger effect = lower value 0.977 | locus YKR091W, strain srl3, stronger effect = lower value 0.986 | locus YLL001W, strain dnm1, stronger effect = lower value 0.991 | locus YLL026W, stronger effect = lower value 1 | locus YLL041C, strain sdh2, stronger effect = lower value 0.989 | locus YLR027C, strain aat2, stronger effect = lower value 0.974 | locus YLR039C, strain RIC1, stronger effect = lower value 0.855 | locus YLR058C, strain SHM2, stronger effect = lower value 0.97 | locus YLR102C, strain apc9, stronger effect = lower value 0.977 | [5] 1.07 | locus YLR221C, strain rsa3, stronger effect = lower value 0.975 | locus YLR258W, strain gsy2, stronger effect = lower value 1 | locus YLR262C, strain YPT6 (second series), stronger effect = lower value 0.967 | locus YLR262C, strain YPT6, stronger effect = lower value 0.842 | locus YLR268W, strain sec22, stronger effect = lower value 0.949 | locus YLR320W, strain mms22, stronger effect = lower value 0.967 | locus YLR330W, strain CHS5, stronger effect = lower value 0.957 | locus YLR342W, strain FKS1 (second series), stronger effect = lower value 0.897 | locus YLR342W, strain FKS1, stronger effect = lower value 0.981 | locus YLR357W, strain rsc2, stronger effect = lower value 0.972 | locus YLR370C, strain arc18, stronger effect = lower value 0.995 | locus YLR371W, strain rom2, stronger effect = lower value 0.982 | locus YLR384C, strain iki3, stronger effect = lower value 1 | locus YLR418C, strain cdc73, stronger effect = lower value 0.91 | locus YML016C, strain PPZ1, stronger effect = lower value 0.984 | locus YML032C, strain rad52, stronger effect = lower value 0.977 | locus YML120C, strain ndi1, stronger effect = lower value 0.98 | locus YML124C, strain tub3, stronger effect = lower value 0.981 | locus YMR058W, strain fet3, stronger effect = lower value 0.983 | locus YMR078C, strain ctf18, stronger effect = lower value 0.956 | locus YMR125W, strain sto1, stronger effect = lower value 0.986 | locus YMR129W, stronger effect = lower value 0.984 | locus YMR205C, strain PFK2, stronger effect = lower value 0.975 | locus YMR223W, strain ubp8, stronger effect = lower value 0.95 | locus YMR231W, strain pep5, stronger effect = lower value 0.993 | locus YMR263W, strain SAP30, stronger effect = lower value 0.938 | locus YNL067W, strain RPL9B, stronger effect = lower value 0.923 | locus YNL071W, strain lat1, stronger effect = lower value 0.99 | locus YNL128W, strain TEP1, stronger effect = lower value 0.925 | locus YNL153C, strain GIM3, stronger effect = lower value 0.968 | [6] 0.975 | locus YNL209W, strain ssb2, stronger effect = lower value 0.983 | locus YNL233W, strain BNI4, stronger effect = lower value 0.923 | locus YNL248C, strain rpa49, stronger effect = lower value 0.981 | locus YNL250W, strain rad50, stronger effect = lower value 0.956 | locus YNL271C, strain bni1, stronger effect = lower value 0.966 | locus YNL298W, strain CLA4, stronger effect = lower value 0.976 | locus YNL307C, strain MCK1, stronger effect = lower value 0.962 | locus YNL322C, strain KRE1 (second series), stronger effect = lower value 0.981 | locus YNL322C, strain KRE1, stronger effect = lower value 0.974 | locus YNR049C, strain mso1, stronger effect = lower value 0.987 | locus YNR052C, strain pop2, stronger effect = lower value 0.971 | locus YOL012C, strain htz1 0.927 | locus YOL147C, strain pex11, stronger effect = lower value 0.976 | locus YOR001W, strain rrp6, stronger effect = lower value 0.981 | locus YOR061W, strain CKA2, stronger effect = lower value 0.98 | locus YOR069W, strain VPS5, stronger effect = lower value 0.986 | locus YOR070C, strain gyp1, stronger effect = lower value 0.988 | locus YOR080W, strain dia2, stronger effect = lower value 0.987 | locus YOR083W, strain WHI5, stronger effect = lower value 0.995 | locus YOR106W, strain vam3, stronger effect = lower value 0.983 | locus YOR136W, strain idh2, stronger effect = lower value 0.968 | locus YOR144C, strain elg1, stronger effect = lower value 0.977 | locus YOR184W, strain ser1, stronger effect = lower value 0.941 | [7] 1.04 | locus YOR265W, strain rbl2, stronger effect = lower value 0.996 | locus YOR270C, strain vph1, stronger effect = lower value 0.961 | locus YOR290C, strain snf2, stronger effect = lower value 0.997 | locus YOR316C, strain cot1, stronger effect = lower value 0.974 | locus YPL051W, strain arl3, stronger effect = lower value 1.01 | locus YPL055C, strain LGE1, stronger effect = lower value 0.948 | locus YPL078C, strain atp4, stronger effect = lower value 1 | locus YPL106C, strain sse1, stronger effect = lower value 0.978 | locus YPL240C, strain hsp82, stronger effect = lower value 0.985 | locus YPL241C, strain CIN2, stronger effect = lower value 0.986 | [8] 1.07 | locus YPR119W, strain clb2, stronger effect = lower value 0.963 | locus YPR141C, strain kar3, stronger effect = lower value 0.958 | locus YPR163C, strain tif3, stronger effect = lower value 0.989 | locus YPR167C, strain met16, stronger effect = lower value 0.963 | strain wtn01, stronger effect = lower value 0.964
active: locus YKR001C, strain vps1, stronger effect = lower value 0.894 | locus YMR307W, strain GAS1, stronger effect = lower value 0.443
